Molecules are shown by their SMILES. Compounds without any hit were thinned out: in the full panel of roughly 83,000, 20% have a hit.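 Testing used 96-well plates and a 48-hour single-concentration exposure. Example: -40 means 40% of the starting cells died.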 A number with no mark means an inactive call. Calls of active or inactive are those of the source. Rule for the calls: active = growth percent below 10; inactive = the rest.

The source of these data is PubChem BioAssay (NCI).

Common to all, as to assay: NCI-60 one-dose screen, 48 h (100 = growth as untreated, 0 = no growth, -100 = all killed)
Common to all, as to settings: 10 µM unless noted

The test system of assay [1] is SR leukemia.
Assay [2] deals with RPMI-8226 leukemia.
For assay [3], the system named is OVCAR-8 ovarian.
For assay [4], the system named is OVCAR-5 ovarian.
Assay [5] concerns OVCAR-4 ovarian.
For assay [6], the system named is SK-OV-3 ovarian.
The test system of assay [7] is IGROV1 ovarian.
Assay [8] deals with OVCAR-3 ovarian.
The subject of assay [9] is HS 578T breast.
The test system of assay [10] is NCI/ADR-RES ovarian.
The subject of assay [11] is T-47D breast.
For assay [12], the system named is BT-549 breast.
Assay [13] concerns MDA-MB-435 melanoma.
The subject of assay [14] is SW-620 colon.
Assay [15] has as its system MCF7 breast.
Assay [16] relates to HCT-116 colon.
Assay [17] deals with HCC-2998 colon.
For assay [18], the system named is KM12 colon.

For the molecule `CCCCC[n+]1ccc(SCC(=O)N(C)c2ccc(Oc3ccccc3)cc2)c2ccccc21`, the growth is 84.5% in assay [1]; 66.2% in [2]; 98.4% in assay [3]; 105% in assay [4]; 92.6% in [5]; 101% in assay [6]. The growth in assay [7] is 117%; in [8], 90.9%; in [9] it was 109%; in assay [10] it was 104%; in assay [11], 68.5%; in assay [12], 130%. The growth in [13] is 98.1%; in [14], 86.4%; in assay [15] it was 95.7%; in assay [16], 92.8%; in [17], 100%; in assay [18], 102%.
Take `CC1=C(C(=O)/C=C/c2ccc(N(C)C)cc2)C(c2ccccc2)NC(=S)N1` (centres undefined): the growth in assay [1] was 96.8%; in assay [2] it was 101%; in assay [3] it was 102%; in [4], 102%; in assay [5], 107%; in assay [6], 111%. The growth in assay [7] is 98.9%; in assay [8], 109%; in assay [9], 98.2%; in assay [10] it was 100%; in assay [11], 101%; in assay [12], 118%. Moreover, the growth in assay [13] was 102%; in assay [14], 98.8%; in [15], 99.2%; in assay [16], 101%; in assay [17] it was 108%; in assay [18], 101%.
Take `COc1cc2c(c(OC)c1OC)CCC(c1cccc(NC(=O)c3cccc(Br)c3)c1)O2` (centres undefined): the growth in [1] is 84.2%; in [2], 78.2%; in [3], 93.6%; in [4], 98.5%; in assay [5], 83.5%; in assay [6], 84%. Also, the growth is 85% in assay [7]; 97.3% in assay [8]; 84.1% in assay [9]; 91.8% in [10]; 72.5% in [11]; 103% in [12]. The growth is 87.4% in [13]; 93.2% in assay [14]; 89% in assay [15]; 72.2% in assay [16]; 99.7% in assay [17]; 95.2% in assay [18].
In the case of `O=C1c2cccc3c(-c4ccc5c(c4)ncn5C4CCCCC4)ccc(c23)C(=O)N1c1nc2ccccc2s1`, the growth in [1] is 81%; in [2] it was 75.6%; in assay [3], 98%; in [4] it was 102%; in assay [5], 79.1%; in assay [6], 95%. The growth in [7] is 92.3%; in assay [8], 89.8%; in assay [9], 92.9%; in [10] it was 91.3%; in assay [11], 72.6%; in assay [12], 95.8%. Besides, the growth in [13] was 100%; in [14], 108%; in [15] it was 69%; in assay [16], 84.4%; in assay [17] it was 93%; in assay [18] it was 83.8%.
Take `CC1(C)NCCC[C@]2(C)[C@H]3CC(=O)[C@H]4[C@@H]5C[C@](C)(CO)CC[C@]5(C)CC[C@@]4(C)[C@]3(C)CC[C@@H]12`: the growth in assay [1] was 82%; in [2], 95%; in assay [3], 114%; in assay [4], 98.3%; in assay [5] it was 92%; in assay [6] it was 110%. The growth in [7] was 98.1%; in [8], 89.8%; in [9] it was 99.4%; in [10], 105%; in assay [11] it was 87.5%; in assay [12] it was 103%. Moreover, the growth in assay [13] was 92.2%; in assay [14] it was 98.6%; in [15], 87.3%; in assay [16], 84.1%; in assay [17] it was 100%; in [18], 95.4%.
`O=C(Nc1ccccc1C(=O)N/N=C(\c1ccccc1)c1ccccn1)c1ccc(F)cc1`: the growth is 14.4% in assay [1]; 29.1% in [2]; 17.1% in assay [3]; 41.7% in assay [4]; -5.03% (active) in [5]; 2.2% (active) in assay [6]. In addition, the growth in [7] is 22.8%; in assay [8], 18.1%; in [9] it was 59.9%; in assay [10], 9.79% (active); in assay [11], 12.7%; in assay [12] it was 16.1%. In addition, the growth in assay [13] was 29.5%; in assay [14], 30.2%; in assay [15], 12.7%; in assay [16], 17%; in assay [17], 32.5%; in assay [18], 26.6%.
Turning to `CNC(=O)c1cncc(Cn2nc(C)c(NC(=O)c3ccc(COc4ccc(C(F)(F)F)cc4C)cc3)c2C)c1`, the growth is 25% in assay [1]; 42.7% in [2]; 55% in assay [3]; 98.1% in assay [4]; 43.5% in assay [5]; 76.7% in [6]. In addition, the growth in [7] was 62.7%; in [8] it was 41%; in assay [9], 92.7%; in [10], 96.4%; in assay [11], 29.7%; in assay [12], 32.4%. The growth was 66.6% in assay [13]; 102% in [14]; 37.5% in [15]; 44.7% in [16]; 77.8% in [17]; 74.8% in [18].
Take `COc1cc2c3c(c4c5ccccc5[nH]c4c2c(OC)c1OC)C(=O)N(CCN1CCOCC1)C3=O`: the growth in assay [1] was 21.5%; in [2] it was 39.5%; in assay [3] it was 31%; in assay [4], 99.7%; in assay [5], 70%; in assay [6], 83.2%. Also, the growth is 53.9% in [7]; 76.4% in assay [8]; 66.6% in assay [9]; 45.8% in [10]; 66% in assay [11]; 73.5% in [12]. Also, the growth in [13] was 73.9%; in assay [14], 32.4%; in [15] it was 32%; in assay [16], 19.7%; in assay [17], 69.5%; in assay [18], 61%.
